Source: PubChem BioAssay
NTR1 agonist: activates human neurotensin receptor 1; P30989; NTR1-U2OS beta-arrestin-GFP spot imaging, agonist mode; activation, % at 20 µM; 330,000 compounds, 0.17% hits; AID 493036;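 active = activation at or above 40% of the spot to cytoplasm intensity ratio, with at least 20 cells analyzed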;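 note: 0% = DMSO without peptide and 100% = 100 nM NTR1 peptide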
M1 ag parental: nonselective activator or artifact in parental CHO-K1 cells | 360,000 compounds, 0.48% hits | Fluo-8 calcium fluorescence; scaled to maximal ATP response, vehicle zero | activation, % at 3 µM | AID 602248; in the data active = activation above about 15%;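 note: untransfected CHO-K1 host cells lacking M1 receptor as counterscreen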
TMEM16A inh: blocks the mouse calcium-activated chloride channel TMEM16A | Q8BHY3 | HEK293 TMEM16A/YFP iodide influx fluorescence, ionomycin | normalized B-score (activity score, 25-100; higher = stronger inhibition) at 10 µM | 310,000 compounds, 1.2% hits | AID 588511;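 active = ratio plate-corrected score three or more library SD toward inhibition, starting fluorescence score within five deviations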;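 note: score derived from kinetic fluorescence span divided by baseline fluorescence per well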
TMEM16A act: activates or potentiates the mouse TMEM16A chloride channel | 340,000 compounds, 0.3% hits | B-score at 10 µM | HEK293 TMEM16A/YFP-H148Q/I152L, iodide quench fluorescence; stronger effect = lower value | Q8BHY3;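 active = fluorescence-ratio B-score plate-corrected deviation score at least 3 library SD below zero, with starting fluorescence score within 5 deviations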;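 note: channel opened by trigger with iodide after compound preincubation; score built on the fluorescence ratio of max minus min over baseline; more negative score means more quench and so TMEM16A activation or potentiation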
CHO-K1 Ca antag: nonselective inhibitor or artifact in parental CHO-K1 cells; inhibition, % at 3 µM; 360,000 compounds, 0.6% hits; ATP-induced calcium, Fluo-8 fluorescence;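 active = inhibition above a per-plate cutoff, the plate's mean sample inhibition plus 3 SD, cut at about 24% in these data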;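 note: 0% = DMSO plus EC80 ATP and 100% = DMSO alone without ATP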
CHO-K1 Ca PAM: counter-screen for M1 PAMs: effect in parental CHO-K1 cells. AID 602247. 360,000 compounds, 0.02% hits. ATP EC20, Fluo-8 calcium fluorescence; 0% at ATP EC20, 100% at ATP max. activation, % at 3 µM;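 active = activation above the run cutoff, the mean activation of all test compounds plus 3 SD, cut at about 40% in these data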;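 note: peak over basal fluorescence ratio in a 140 s read after ATP addition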
TMEM16A reconf: reconfirmed blocker of mouse TMEM16A calcium-activated chloride channel. shares compounds with TMEM16A inh. HEK293 TMEM16A/YFP-H148Q, iodide quench fluorescence; ionomycin added to raise cell calcium. inhibition, % at 10 µM. 2,300 compounds, 39% hits;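 active = mean duplicate percent inhibition, scaled so buffer wells are 0 and the reference blocker 100, over three buffer SD above buffer mean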
TMEM16A Ca cntr: calcium mobilization counter-screen hit for TMEM16A inhibitor series; shares compounds with TMEM16A inh; TMEM16A/YFP HEK293, Fluo4 calcium mobilization; calcium response (% of ionomycin), % at 10 µM; 2,300 compounds, 2% hits; AID 652231;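 active = duplicate-averaged calcium signal over 20% of the ionomycin maximum, relative to buffer baseline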;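 note: each well's signal is peak minus trough fluorescence divided by its pre-addition baseline; 0% = buffer wells and 100% = ionomycin wells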
YFP-HEK293 quench: parental YFP-HEK293 iodide quench counter-screen activity; shares compounds with TMEM16A inh; ionomycin; YFP ratio F(max-min)/F0 at 10 µM; 2,300 tested, under 10 active;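 active = yellow fluorescent protein signal ratio exceeding the buffer control mean by over 5 SD of those controls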;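 note: ratio is mean of duplicate wells from kinetic YFP trace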
ClC-1 inh: blocks the rat ClC-1 voltage-dependent chloride channel. shares compounds with TMEM16A inh. CHO ClC-1-YFP, iodide influx fluorescence quench; iodide control reads 0, buffer control 100. ratio percent, % at 10 µM. 2,300 tested, under 10 active. AID 652236;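 active = duplicate-mean ratio percent above the mean of iodide-only control wells, which defines zero, plus 5 of their SD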;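 note: higher percent means stronger block of ClC-1 iodide influx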
Target sequence (P35524 whole entry, looked up): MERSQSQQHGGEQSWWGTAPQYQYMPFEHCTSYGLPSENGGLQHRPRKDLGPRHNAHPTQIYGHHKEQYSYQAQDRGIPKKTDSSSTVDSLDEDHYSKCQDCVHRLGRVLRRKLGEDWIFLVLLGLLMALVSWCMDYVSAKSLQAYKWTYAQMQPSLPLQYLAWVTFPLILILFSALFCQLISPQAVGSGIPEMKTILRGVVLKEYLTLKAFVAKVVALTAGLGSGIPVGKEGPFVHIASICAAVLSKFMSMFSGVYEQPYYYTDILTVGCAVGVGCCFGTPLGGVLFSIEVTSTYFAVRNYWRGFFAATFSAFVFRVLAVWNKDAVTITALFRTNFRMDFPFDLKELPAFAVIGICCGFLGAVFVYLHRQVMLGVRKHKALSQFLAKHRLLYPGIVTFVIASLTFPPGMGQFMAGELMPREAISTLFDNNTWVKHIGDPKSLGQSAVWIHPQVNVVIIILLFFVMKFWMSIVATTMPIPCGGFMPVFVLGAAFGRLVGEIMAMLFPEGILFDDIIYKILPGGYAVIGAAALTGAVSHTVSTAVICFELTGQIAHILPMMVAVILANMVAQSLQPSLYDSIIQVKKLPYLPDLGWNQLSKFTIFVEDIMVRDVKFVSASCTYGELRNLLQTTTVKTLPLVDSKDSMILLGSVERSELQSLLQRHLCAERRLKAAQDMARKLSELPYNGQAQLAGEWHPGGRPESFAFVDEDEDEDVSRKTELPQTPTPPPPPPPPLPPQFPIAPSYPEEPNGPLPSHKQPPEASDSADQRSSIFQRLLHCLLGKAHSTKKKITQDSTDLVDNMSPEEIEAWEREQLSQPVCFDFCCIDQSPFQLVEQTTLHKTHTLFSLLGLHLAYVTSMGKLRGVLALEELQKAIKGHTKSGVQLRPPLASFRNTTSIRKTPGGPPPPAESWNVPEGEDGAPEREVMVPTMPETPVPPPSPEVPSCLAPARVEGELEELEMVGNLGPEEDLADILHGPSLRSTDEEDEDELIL
* marks the source's active call; other numbers are inactive results; i = inactive; . = not tested or not shown. Most compounds without a hit are left out; they make up all but 2.2% or so of the library.

SMILES | NTR1 agonist | M1 ag parental | TMEM16A inh | TMEM16A act | CHO-K1 Ca antag | CHO-K1 Ca PAM | TMEM16A reconf | TMEM16A Ca cntr | YFP-HEK293 quench | ClC-1 inh
O=C(NC(Cc1ccccc1)C(=O)NCc1ccccn1)c1ccco1 (stereo not given) | 0.6 | 0.3 | 25* | i | 9.3 | -3.1 | i | i | -0.999 | -2.0
Cc1cccc(NC(=O)c2ccc(C(=O)c3ccccc3)cc2)n1 | 0.2 | 8.4 | 100* | i | -10.3 | 5.9 | 47.0%* | i | -0.951 | -18.5
CCOC(=O)c1sc2nccc(N(C)C)c2c1N=CNOCc1c(F)cccc1Cl | 8.3 | 0.6 | 100* | i | 4.6 | 6.9 | i | i | -0.946 | -4.0
CC1=CC(C)(C)Nc2ccc(OS(=O)(=O)c3ccc(C)cc3)cc21 | 3.6 | 2.9 | i | i | -13.9 | 10.0 | . | . | . | .
c1ccc2c(c1)OCC(CNc1ncnc3sccc13)O2 (stereo not given) | . | 12.9 | 25* | i | 30.7* | 3.4 | i | i | -1.31 | -23.5
CCNC(=S)NNC(=O)c1cc(-c2cccc(C)c2)nc2ccccc12 | 0.0 | 6.5 | i | i | -18.1 | 9.8 | . | . | . | .
O=C(O)C1=CC[C@@H](c2ccc(Cl)cc2)N(S(=O)(=O)c2ccc(Cl)cc2)[C@H]1c1ccc(F)cc1 | 14.5 | 0.1 | 100* | i | -6.1 | 3.2 | i | i | -0.966 | -28.0
Clc1ccc(OCCSCc2nc3ccccc3[nH]2)cc1 | 1.3 | 2.4 | 100* | i | 0.6 | 10.2 | 20.5%* | i | -1.17 | -4.5
COc1ccccc1C(=O)NCC(c1cccs1)N1CCc2ccccc21 (stereo not given) | 7.2 | -0.1 | 25* | i | -22.2 | -0.1 | i | i | -0.846 | -5.0
CCCOc1ccc(-c2nnn(CC(=O)c3ccc4c(c3)OCCO4)n2)cc1 | 8.7 | 0.8 | 100* | i | -20.0 | 14.1 | 17.0%* | i | -0.962 | -21.5
CNC[C@@H](Cc1ccccc1)NC[C@@H](CC1CCCCC1)NCCCc1ccccc1 | 7.8 | 4.3 | i | i | 6.8 | 0.9 | . | . | . | .
CCN(CC)CC(=O)Nc1nc(-c2ccc(Cl)cc2)cs1 | -1.2 | 0.1 | 100* | i | -13.2 | 10.7 | i | i | -1.03 | -12.0
Cc1ccccc1S(=O)(=O)N1[C@@H](c2ccc(F)cc2)C(C(=O)O)=CC[C@H]1c1ccc(Cl)cc1 | 15.9 | 0.3 | 100* | i | -5.4 | 9.7 | 28.0%* | i | -1.31 | -39.0
COC(=O)c1ccc(N2NC(=O)/C(=C/c3cc(OC)c(OC)c(OC)c3)C2=O)cc1 | 12.6 | 2.1 | i | i | -7.4 | -0.9 | . | . | . | .
Cc1ccccc1N1CCN(C2CCCN(C(=O)CSc3ccccn3)C2)CC1 (stereo not given) | . | 2.3 | . | . | -13.4 | 14.9 | . | . | . | .
CC(=O)Nc1sc(C)c(C)c1C(=O)OCC(=O)N(CCC#N)c1cc(C)cc(C)c1 | 7.6 | 1.2 | . | i | -6.2 | 7.1 | . | . | . | .
CC(C)OCCCNc1ncnc2c1[nH]c1ccccc12 | 0.2 | 15.8* | 100* | i | -13.9 | -11.3 | 38.5%* | i | -1.05 | -21.5
CN(CCOc1ccccc1)CC(=O)Nc1ccc([N+](=O)[O-])cc1Cl | 3.8 | 1.6 | 25* | i | -0.6 | 11.7 | 19.0%* | i | -1.05 | -7.5
CCc1cc(C(=O)COc2ccccc2F)c(O)cc1O | -3.3 | 4.4 | 100* | i | 0.0 | 16.1 | 47.0%* | i | -1.1 | -12.0
